Test results taken from PubChem BioAssay (NCATS).
“And” between values parts separate entries of the source, which are not always exact repeats. Equal values may be shown once. Inconclusive results are not listed. A call without a number means that no potency is given here. A number with no mark means an inactive call. The source made the active and inactive calls. Calls come from the whole dose curve; as a rule, active = well fitted curve in the direction sought with a large enough effect; inconclusive = small, poorly fitted or top-dose-only effect, or another doubt; inactive = no such curve, though single readings can be large; an effect the other way counts as inactive or inconclusive.

Assays:
[1] = Quantitative highthroughput screen to assess conditional lethalithy of NOMO1 cells grown in RPMI1640 with untreated serum (RPMI+s) (AID 1963876); note: nearly all actives have a fitted effect of over 35% in size
In short: (§1)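 Each medium arm—HPLM with 10% dialyzed FBS, or RPMI1640 with 5 mM glucose and 10% untreated or dialyzed FBS—was screened against an 11-point, 3-fold compound titration for 48 h at 37 °C, with CellTiter-Glo luminescence as endpoint.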

[2] = Quantitative highthroughput screen to assess conditional lethalithy of NOMO1 cells grown in RPMI1640 with dialyzed fetal bovine serum (RPMI+ds) (AID 1963877); note: nearly all actives have a fitted effect of over 30% in size; for viability: series mostly up to about 46 µM
In short: as §1

[3] = Quantitative highthroughput screen to assess conditional lethalithy of P12 Ichikawa cells grown in Human Plasma-Like Medium with dialyzed fetal bovine serum (HPLM+ds) (AID 1963879); conditions: Potency: viability; note: nearly all actives have a fitted effect of over 35% in size; for viability: series mostly up to about 46 µM
In short: as §1

[4] = Quantitative highthroughput screen to assess conditional lethalithy of P12 Ichikawa cells grown in RPMI1640 with dialyzed fetal bovine serum (RPMI+ds) (AID 1963880); conditions: Potency: P12-Ichikawa viability; note: nearly all actives have a fitted effect of over 35% in size
In short: as §1

[5] = Quantitative highthroughput screen to assess conditional lethalithy of P12 Ichikawa cells grown in RPMI1640 with untreated serum (RPMI+s) (AID 1963881); conditions: Potency: viability; note: nearly all actives have a fitted effect of over 35% in size; for viability: series mostly up to about 46 µM
In short: as §1

[6] = Cellular viability qHTS for adrenocortical cancer (ACC) cell line NCI-H295R (AID 1963990); note: nearly all actives have a fitted effect of over 60% in size
In short: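 CellTiter-Glo ATP luminescence, read 48 h after compound addition, measured viability of NCI-H295R adrenocortical cells grown serum-free with ITS. Final concentrations spanned up to 46 uM. Data normalized to DMSO and doxorubicin, fitted for IC50 and maximal response.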

[7] = Quantitative highthroughput screen to assess conditional lethalithy of SEM cells grown in RPMI1640 with unreated serum (RPMI+s) (AID 1963883); note: nearly all actives have a fitted effect of over 35% in size
In short: as §1

[8] = Cellular viability qHTS for adrenocortical cancer (ACC) cell line SW-13 (AID 1963989); conditions: SW-13 ACC cells viability, CellTiter-Glo, 48 h; activity (max response): hits give low values; note: nearly all actives have a fitted effect of over 65% in size;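 for activity (max response): cells grown in serum-free medium with ITS supplement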
In short: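 Viability was read as CellTiter-Glo luminescence after 48 h compound treatment (up to 46 uM final) of SW-13 cells grown serum-free; titration curves were fit with a four-parameter logistic model to give IC50 and efficacy.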

[9] = Quantitative highthroughput screen to assess conditional lethalithy of SEM cells grown in RPMI1640 with dialyzed fetal bovine serum (RPMI+ds) (AID 1963884); note: nearly all actives have a fitted effect of over 35% in size; for viability: series mostly up to about 46 µM
In short: as §1

[10] = Quantitative highthroughput screen to assess conditional lethalithy of SEM cells grown in Human Plasma-Like Medium with dialyzed fetal bovine serum (HPLM+ds) (AID 1963882); note: nearly all actives have a fitted effect of over 35% in size; for viability: series mostly up to about 46 µM
In short: as §1

[11] = Quantitative highthroughput screen to assess conditional lethalithy of NOMO1 cells grown in Human Plasma-Like Medium with dialyzed fetal bovine serum (HPLM+ds) (AID 1963878); note: nearly all actives have a fitted effect of over 35% in size
In short: as §1
Potency is the fitted concentration of half-maximal effect.

Compound | Potency [1] | Potency [2] | Potency [3] | Potency [4] | Potency [5] | Potency [6] | Potency [7] | activity (max response) [8] | Potency [9] | Potency [10] | Potency [8] | Potency [11]
CN1C(=O)C[C@H](C(=O)N[C@@H](Cc2cnc[nH]2)C(=O)N2CCC[C@@H]2C(N)=O)NC1=O | inactive | inactive | inactive | inactive | inactive | inactive |  |  |  |  |  | 
COc1ccc(-c2c(-c3ccc(O)cc3O)n[nH]c2C)cc1 | inactive | inactive |  | inactive |  | inactive | 19.1 µM (active) | -14.3% |  |  |  | 
Cc1cncc2cccc(S(=O)(=O)N3CCCN(C(=O)CN)C[C@@H]3C)c12 | 5.9 µM (active) | 4.18 µM (active) | 5.26 µM (active) | 6.62 µM (active) | 6.62 µM (active) |  |  |  | 4.18 µM (active) |  |  | 
CC(=O)O[C@]1(C(C)=O)CC[C@@H]2[C@@H]3C[C@H](C)C4=CC(=O)CC[C@]4(C)[C@H]3CC[C@@]21C | inactive | inactive | inactive | inactive |  |  | inactive |  | inactive | inactive |  | 
CC(C)OC(=O)C(C(=O)OC(C)C)=C1SC=CS1 | inactive | inactive | inactive | inactive | inactive | inactive |  | -12.3% and 0.529% | inactive |  |  | 
COc1ccc(-c2oc3c(CC=C(C)C)c(OC4O[C@H](CO)[C@@H](O)[C@H](O)[C@@H]4O)cc(O)c3c(=O)c2OC2O[C@@H](C)[C@H](O)[C@@H](O)[C@@H]2O)cc1 (stereo partly specified) | inactive | inactive |  | inactive |  |  | 13.2 µM (active) |  | 18.7 µM (active) | 18.7 µM (active) |  | 
C[C@@]12C[C@@]3(O)O[C@@H](O1)[C@]1(COC(=O)c4ccccc4)[C@@H]3C[C@@]12O[C@@H]1O[C@H](CO)[C@@H](O)[C@H](O)[C@@H]1O | inactive | inactive |  | inactive | inactive |  | inactive |  | inactive | inactive |  | 
COc1ccc2nc(S(=O)Cc3ncc(C)c(OC)c3C)[nH]c2c1 (stereo unspecified) | inactive | inactive | inactive | inactive | inactive | inactive |  | -12.3% | inactive | inactive |  | 
Nc1nc(=O)n([C@H]2CSC(CO)O2)cc1F (stereo partly specified) | inactive | inactive | inactive |  | inactive |  | inactive |  |  |  |  | 
COc1cc2ncn(-c3cc(OCc4ccccc4S(C)(=O)=O)c(C#N)s3)c2cc1OC | inactive | inactive | inactive | inactive |  |  | inactive |  |  | inactive |  | 
COC1CCC(N(C(=O)C2CCC(C)CC2)c2cc(C3=CCCCC3)sc2C(=O)O)CC1 (stereo unspecified) | inactive | inactive | 18.7 µM (active) | 14.8 µM (active) |  |  |  | 0.0132% |  |  |  | 
COC1=C(OC)C(=O)C(CC=C(C)CCC=C(C)CCC=C(C)CCC=C(C)CCC=C(C)CCC=C(C)CCC=C(C)CCC=C(C)CCC=C(C)CCC=C(C)C)=C(C)C1=O | inactive | inactive |  | inactive | inactive |  | inactive |  | inactive |  |  | 
CC1(C)S[C@H]2[C@H](NC(=O)[C@@H](N)c3ccc(O)cc3)C(=O)N2[C@@H]1C(=O)O | 8.33 µM (active) | 9.35 µM (active) | 7.43 µM (active) | 5.9 µM (active) | 8.33 µM (active) |  |  |  | inactive |  |  | 
O=c1c(-c2ccc(O)cc2)coc2cc(O)cc(O)c12 | inactive | inactive | inactive |  | inactive | inactive |  |  | inactive |  |  | 
CC(=O)NCCC(=O)N[C@@H](CCC(N)=O)C(=O)N[C@@H](CO)C(=O)N[C@@H](CCC(N)=O)C(=O)N[C@@H](CCC(N)=O)C(=O)N[C@H](C(=O)N[C@@H](Cc1ccccc1)C(=O)N[C@]1(C)CCCCCCC=CCCC[C@@](C)(C(=O)N[C@@H](CCC(N)=O)C(=O)N[C@@H](CC(N)=O)C(N)=O)NC(=O)[C@H](CC(C)C)NC(=O)[C@H](CC(C)C)NC(=O)[C@@H](CCCNC(=N)N)NC(=O)[C@H](Cc2c[nH]c3ccccc23)NC(=O)[C@H](CC(C)C)NC(=O)[C@H](CC(N)=O)NC1=O)[C@H](C)O | inactive | inactive |  | inactive |  |  | 0.833 µM (active) |  | 2.64 µM (active) |  | 28.2 µM (active) | 
O=C(C=Cc1ccc(O)cc1)c1ccc(O)cc1O | inactive | inactive |  | 13.2 µM (active) | 16.6 µM (active) |  | 18.7 µM (active) |  |  |  |  | 
CC(=O)Nc1cccc(-n2c(=O)n(C3CC3)c(=O)c3c(Nc4ccc(I)cc4F)n(C)c(=O)c(C)c32)c1 | 0.332 µM (active) | 0.209 µM (active) | 2.64 µM (active) |  | 3.72 µM (active) | inactive | 1.48 µM (active) |  | 1.87 µM (active) |  |  | 
O=S(=O)(NCCNCC=Cc1ccc(Br)cc1)c1cccc2cnccc12 | inactive | inactive |  | inactive | inactive |  |  |  |  |  |  | 
CNC1[C@H](O)C(O[C@@H]2C(O)C(O[C@H]3O[C@H]([C@@H](C)NC)CC[C@H]3N)[C@@H](N)C[C@H]2N)OC[C@]1(C)O (stereo partly specified) | inactive | inactive | inactive | inactive |  |  |  |  | inactive | inactive |  | 
CC(C)(N)C(=O)N[C@H](COCc1ccccc1)C(=O)N1CCC2(CC1)CN(S(C)(=O)=O)c1ccccc12 | inactive | 10.5 µM (active) |  | 23.5 µM (active) | 26.4 µM (active) | inactive |  | -9.29% |  |  |  | 
C[C@@H]1CN(CC(=O)N2CC(C)(C)c3ncc(Cc4ccc(F)cc4)cc32)[C@@H](CN2CCOC[C@H]2C)CN1 | inactive | 20.9 µM (active) | inactive | inactive | inactive |  |  | -27% | inactive | inactive |  | 

Compound | Potency [1] | Potency [2] | Potency [3] | Potency [4] | Potency [5] | Potency [6] | Potency [7] | activity (max response) [8] | Potency [9] | Potency [10] | Potency [8] | Potency [11]
COc1ccc(-c2coc3cc(O)cc(O)c3c2=O)cc1 | inactive | inactive |  |  | inactive | 28.2 µM (active) | inactive |  | inactive |  | 31.6 µM (active) | 
CC=CCC=CCCC(=O)[C@H]1O[C@@H]1C(N)=O | inactive | inactive |  | inactive | inactive |  |  |  |  |  |  | 
O=C1NC(=O)C(=Cc2ccc3c(c2)OC(F)(F)O3)S1 | inactive | inactive |  | inactive | inactive |  |  |  | inactive | inactive |  | 
CC(COc1ccccc1)N(CCCl)Cc1ccccc1 (stereo unspecified) | 0.166 µM (active) |  | 2.35 µM (active) | 2.96 µM (active) | 2.64 µM (active) | inactive | inactive | -3.42% | inactive | inactive |  | 0.209 µM (active)
CNC(=O)c1ccc(N2C(=S)N(c3ccc(C#N)c(C(F)(F)F)c3)C(=O)C2(C)C)cc1F | inactive |  | inactive | inactive | inactive | inactive | inactive | -1.24% |  | inactive |  | inactive
O=C(C=Cc1ccc(/C=C/C(=O)Nc2ccc(C3=NCCN3)cc2)cc1)Nc1ccc(C2=NCCN2)cc1 | inactive |  | inactive | inactive | inactive |  |  |  |  | inactive |  | inactive
N#CC(=Cc1ccc(O)c(O)c1)C(=O)NCc1ccccc1 | inactive | inactive |  |  |  |  | 20.9 µM (active) |  |  |  |  | 
Nc1nc2ccc(OC(F)(F)F)cc2s1 | inactive | inactive |  |  |  | 20 µM (active) |  |  |  | inactive |  | 
CC#CCn1c(N2CCC[C@@H](N)C2)nc2c1c(=O)n(Cc1nc(C)c3ccccc3n1)c(=O)n2C | inactive |  | inactive | inactive | inactive | inactive |  | 0.332% | inactive |  |  | inactive
Cc1cccc(-c2[nH]ncc2-c2ccc3ncccc3n2)n1 | inactive | 18.7 µM (active) |  |  |  | inactive |  | 4.45% |  |  |  | 
CCCCN(CCCC)CC(O)c1cc(Cl)cc2c1-c1ccc(Cl)cc1C2=Cc1ccc(Cl)cc1 (stereo unspecified) | inactive |  | inactive | inactive | inactive |  | inactive |  | inactive | inactive |  | inactive
CC1CC2C3CCC4=CC(=O)C=C[C@]4(C)[C@@]3(F)[C@@H](O)C[C@]2(C)[C@@]1(O)C(=O)CO (stereo partly specified) | inactive |  |  |  |  |  |  |  |  |  |  | inactive
Cc1ccccc1C(C(=O)NC1CCCC1)N(C(=O)Cn1cnc2ccccc21)c1cccc(F)c1 (stereo unspecified) | inactive |  | inactive | inactive | inactive |  |  |  | inactive | inactive |  | inactive
c1ccc(CNc2nc(N3CCOc4ccccc43)nc3c2CCCC3)cc1 | inactive |  | inactive | inactive | inactive |  |  |  | inactive | inactive |  | inactive
CC(C)(O)[C@H]1CC[C@@](C)([C@H]2[C@@H](O)C[C@@]3(C)[C@@H]4C[C@H](O[C@@H]5O[C@H](CO)[C@@H](O)[C@H](O)[C@@H]5O)[C@H]5C(C)(C)[C@@H](O[C@@H]6OC[C@@H](O)[C@H](O)[C@@H]6O)CC[C@@]56C[C@@]46CC[C@]23C)O1 | inactive |  | inactive | inactive | inactive |  | inactive |  | inactive | inactive |  | inactive
CC(C)(C)OC(=O)CN(Cc1ccc(Cl)cc1)Cc1ccc([N+](=O)[O-])s1 | inactive | inactive |  |  | inactive | inactive |  | -11.1% |  |  |  | 
C=C1C(=CC=C2CCC[C@]3(C)[C@@H]([C@H](C)C=C[C@H](C)C(C)C)CC[C@@H]23)C[C@@H](O)C[C@@H]1O | 16.6 µM (active) |  | 8.33 µM (active) | 14.8 µM (active) | 9.35 µM (active) | inactive |  | -0.683% |  |  |  | 8.33 µM (active)
COc1cc2c(cc1OC)CN(CCc1ccc(NC(=O)c3cccc4c(=O)c5cccc(OC)c5[nH]c34)cc1)CC2 | 4.69 µM (active) |  | 1.18 µM (active) | 2.96 µM (active) | 3.72 µM (active) | inactive | 1.05 µM (active) | -3.54% | 0.935 µM (active) | 4.18 µM (active) |  | 1.32 µM (active)
CC(CCc1ccc(O)cc1)NCCc1ccc(O)c(O)c1 (stereo unspecified) | inactive | inactive |  |  |  | inactive | 20.9 µM (active) | -9.68% | 20.9 µM (active) | 20.9 µM (active) |  | 
O=C(O)C1=NC(C(=O)O)CC(C=CN2c3cc(O)c(OC4OC(CO)C(O)C(O)C4O)cc3CC2C(=O)O)=C1 (stereo unspecified) | inactive |  | inactive | inactive | inactive |  | inactive |  | inactive | inactive |  | inactive
